Assay outcomes deposited in PubChem BioAssay by National Center for Advancing Translational Sciences (NCATS).
PLK1 PBD block = blocks phosphopeptide binding to human PLK1 polo-box domain; P53350; Plk1 PBD binding of FITC phosphopeptide, fluorescence polarization; Potency, µM, most hits filed as inhibitors; hit rate 2.8% among 360,000; further: series mostly up to about 57 µM; nearly all actives have a fitted effect of over 65% in size
Sfp inh = blocks B. subtilis Sfp PPTase activity; Q9F4F7; hit rate 3.5% among 310,000; Potency, µM, hits mostly inhibitors; Biochemical Sfp PPTase activity, qHTS;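 further: the enzyme is Sfp with the accession as filed and its product quenches rhodamine fluorescence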
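Buffer: 50 mM Hepes-Na pH 7.6, 10 mM MgCl2, 0.01% Nonidet P-40, 0.01% BSA. Enzyme 15 nM, pre-exposed to compound 15 min; substrates then added and fluorescence change tracked over 30 min.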
G9a inh = G9a (human) methyltransferase inhibition | Q96KQ7 | G9a H3K9 monomethylation, AlphaScreen, 2 h | Potency, µM (doses to about 102 µM), usual class: inhibitors | hit rate 8.8% among 350,000 | AID 504332; further: nearly all actives have a fitted effect of over 75% in size
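Quantitative HTS format: methyltransferase activity on a biotin-tagged H3K9 peptide is measured by AlphaScreen, using a rabbit anti-monomethyl-H3K9 antibody with streptavidin donor and anti-IgG acceptor beads. Final levels are 20 nM enzyme, 500 nM peptide, 20 uM SAM; 2 h RT.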
BAZ2B block = inhibitors of human BAZ2B bromodomain | Potency, µM (top dose mostly 114 µM), actives largely listed as inhibitors | hit rate 4.4% among 360,000 | Q9UIF8 | AlphaScreen BAZ2B-H3K14Ac peptide displacement; further: nearly all actives have a fitted effect of over 60% in size
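Complex of BAZ2B and biotin-H3K14Ac (50 nM apiece) forms over 30 min at RT, then faces library compounds up to 110 uM for another 30 min; AlphaScreen beads added, 20 min dark incubation, luminescence read.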
JMJD2A Tudor inh = blocks the human JMJD2A Tudor domain. O75164. AlphaScreen JMJD2A-Tudor / H3K4me3 peptide binding. Potency, µM (highest dose often 114 µM), most hits filed as inhibitors. hit rate 4.4% among 390,000. AID 504339; further: nearly all actives have a fitted effect of over 50% in size
HP1b chromo inh = blocks HP1-beta chromodomain binding to methylated histone tails; P83916; AlphaScreen HP1-beta / biotin-H3K9me3 peptide binding; Potency, µM (doses to about 114 µM), hits mostly inhibitors; hit rate 0.56% among 390,000; AID 540317; further: nearly all actives have a fitted effect of over 70% in size
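AlphaScreen: HP1-beta (50 nM) preformed 30 min with biotin-H3(1-18)K9me3 peptide (50 nM) in PBS pH 7.4, 0.01% Tween-20. Compound added for 30 min at RT, then streptavidin donor/nickel chelate acceptor beads (10 ug/mL) for 30 min.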
Each line names hits and unclear results; the compound was inactive in the other large screens. In the library only some 12% were active in any assay of this set; here they are far more common. The call rests on the fitted dose curve; in most records, active means well fitted curve in the direction sought with a large enough effect; inconclusive means small, poorly fitted or top-dose-only effect, or another doubt; inactive means no such curve, though single readings can be large; an effect the other way counts as inactive or inconclusive.

Cc1ccc(NC(=O)CSc2nc3ncccc3[nH]2)cc1F	none (no result: PLK1 PBD block, Sfp inh)
O=C(Cn1nnc2ccccc2c1=O)N[C@@H](Cc1c[nH]c2ccccc12)C(=O)O	none
Cc1ccc(S(=O)(=O)N2CCN(C(=O)CN3CCN(c4ccc(O)cc4)CC3)CC2)cc1	JMJD2A Tudor inh 45µM, HP1b chromo inh inconclusive (no result: Sfp inh, G9a inh, BAZ2B block)
CCOC(=O)N1CCN([N+]([O-])=NOc2cc(O/N=[N+](\[O-])N(CC)CC)c([N+](=O)[O-])cc2[N+](=O)[O-])CC1	none (no result: PLK1 PBD block, G9a inh, BAZ2B block)
CSc1nnc(N2C(=O)C(O)=C(C(=O)c3ccco3)C2c2ccc(F)cc2)s1 (stereo unspecified)	Sfp inh 35µM, G9a inh 22µM, BAZ2B block inconclusive
CCCCc1ccc(CC(=O)O)cc1	PLK1 PBD block 30µM, Sfp inh inconclusive, G9a inh inconclusive
O=C(Nc1cccc(F)c1)c1ccc(Br)o1	G9a inh 28µM
N#Cc1ccccc1NC(=O)CN(Cc1ccccc1)Cc1ccccc1	none
O=C(Nc1nccs1)c1cnccn1	Sfp inh inconclusive, G9a inh 6.31µM, BAZ2B block inconclusive, JMJD2A Tudor inh inconclusive
C[C@@H]1CN(Cc2nc(-c3ccc(Cl)cc3)no2)C[C@H](C)O1	none (no result: G9a inh)
OC(COCC1COc2ccccc2O1)CN1CCc2ccccc2C1 (stereo unspecified)	none
Cc1cc(/C=N/n2cnnc2)c(C)n1-c1ccc(OCc2ccc(Cl)cc2)cc1	Sfp inh 45µM, G9a inh 40µM, BAZ2B block 79µM, JMJD2A Tudor inh 45µM, HP1b chromo inh inconclusive
Cn1c(=O)[nH]c(=O)c2[nH]c(CN3CCN(Cc4ccccc4)CC3)nc21	none
COC(=O)C1=C(C)N(c2cccc(OC)c2)C(=O)/C1=C\c1ccco1	PLK1 PBD block 30µM, G9a inh inconclusive, BAZ2B block 18µM, JMJD2A Tudor inh 45µM, HP1b chromo inh 40µM
COC(=O)c1ccccc1NC(=O)CSc1nc(N)cc(N)n1	none
CCCC(=O)Nc1ccc2nc(SCCOc3ccccc3)sc2c1	BAZ2B block inconclusive (no result: PLK1 PBD block, Sfp inh)
CCOc1ncccc1C(=O)Nc1cc(S(=O)(=O)N2CCCCC2)ccc1OC	G9a inh 10µM (no result: Sfp inh)
Cc1cc(-c2csc(N)n2)c(C)n1CCc1ccccc1	PLK1 PBD block inconclusive, Sfp inh 45µM, G9a inh inconclusive, BAZ2B block 45µM, JMJD2A Tudor inh 45µM
CCN(CC)c1ccc(N)cc1	BAZ2B block 32µM, JMJD2A Tudor inh 18µM, HP1b chromo inh 13µM (no result: Sfp inh)
CC(C)c1nnc(NC(=O)c2cccc(NC(=O)C(F)(F)F)c2)s1	PLK1 PBD block 21µM, Sfp inh inconclusive, G9a inh 13µM
Cc1ccc2nc(NCc3ccccc3)c(C#N)cc2c1	Sfp inh 79µM
Cc1cc(NS(=O)(=O)c2ccc(N)cc2)nc(C)n1	none (no result: PLK1 PBD block, BAZ2B block, JMJD2A Tudor inh, HP1b chromo inh)
Cc1nnc(NC(=O)C2COc3ccccc3O2)s1 (stereo unspecified)	PLK1 PBD block 21µM
COC(=O)C(C)Sc1nnc2n(-c3cccc(C)c3)c(=O)c3c4c(sc3n12)CCCC4 (stereo unspecified)	G9a inh 25µM
Cc1[nH]c2ccccc2c1/C=N/NC(N)=S	none
COc1ccccc1NC(=S)NCc1ccccc1	none
Clc1cccc(Cl)c1/C=N\Nc1nccs1	none
NCCCCC(NC(=O)C1CCCN1C(=O)C1CSSCC(N)C(=O)NC(Cc2ccc(O)cc2)C(=O)NC(Cc2ccccc2)C(=O)NC(CCC(N)=O)C(=O)NC(CC(N)=O)C(=O)N1)C(=O)NCC(N)=O (stereo unspecified)	none (no result: PLK1 PBD block, JMJD2A Tudor inh, HP1b chromo inh)
CCC(C)NC(=O)COc1ccc(S(=O)(=O)N2CCOCC2)cc1 (stereo unspecified)	none (no result: BAZ2B block)
CCCn1c(C(CO)Nc2nc(-c3cccc(Br)c3)cs2)nc2ccccc21 (stereo unspecified)	G9a inh 44.7µM, BAZ2B block inconclusive, JMJD2A Tudor inh inconclusive
Cc1ccc(-c2c(C#N)c(N)nc3c2CCCCC3)cc1	none
CC1=C(C(=O)NCc2ccccc2F)C2(CCCCC2)OC1=O	none (no result: PLK1 PBD block, Sfp inh)
c1ccc(-c2ccccc2OCCOCCN2CCc3ccccc3C2)cc1	none
CCC(=O)c1ccc(OCC(=O)N2CCN(S(=O)(=O)c3ccc(Cl)s3)CC2)cc1	none (no result: Sfp inh)
O=C1CC2(CCN(S(=O)(=O)c3ccccc3F)CC2)Oc2ccccc21	none (no result: Sfp inh)
CC(Sc1nnc(-c2ccco2)n1C)C(=O)Nc1nccs1 (stereo unspecified)	JMJD2A Tudor inh 31.6µM (no result: Sfp inh)
O=C(CC[C@H]1O[C@@H](n2cnc3c(NC(=O)c4ccccc4)ncnc32)[C@H](O)[C@@H]1O)NCCCN1CCCC1=O	none (no result: Sfp inh, G9a inh, BAZ2B block, JMJD2A Tudor inh, HP1b chromo inh)
O=C(CSc1nc2c([nH]c3ccccc32)c(=O)n1-c1ccc(F)cc1)NC1CCCCC1	none (no result: PLK1 PBD block, Sfp inh)
COc1cccc(-n2cc(-c3ccc(F)cc3)[nH]c2=S)c1	Sfp inh inconclusive, G9a inh inconclusive, BAZ2B block 50.1µM, JMJD2A Tudor inh 44.7µM
O=C(C1=C(O)C(=O)N(CCN2CCOCC2)C1c1ccncc1)c1ccco1 (stereo unspecified)	G9a inh inconclusive
S=c1nc(C2CCCCC2)[nH][nH]1	PLK1 PBD block 27µM, Sfp inh 56µM, G9a inh inconclusive, JMJD2A Tudor inh 5µM
Cc1ccc2nsnc2c1NC(=O)c1cncc(Br)c1	G9a inh 56µM
CNC(=S)N(CCc1c(C)[nH]c2ccccc12)Cc1cc(OC)c(OC)c(OC)c1	G9a inh inconclusive, BAZ2B block 45µM, JMJD2A Tudor inh inconclusive
COC(=O)N1C(=O)[C@@](c2ccccc2)(C2CCCC2)N1C(=O)OC	PLK1 PBD block inconclusive (no result: G9a inh)
O=C(c1ccc2c3c(cccc13)CC2)C1CCCN(C(=O)c2ccc(=O)[nH]c2)C1 (stereo unspecified)	Sfp inh 50µM, BAZ2B block inconclusive, JMJD2A Tudor inh inconclusive (no result: G9a inh)
COc1ccc(NC(=O)CSC2=NCCN2)cc1	none
NC(Cc1c[nH]c2ccc(OCc3ccccc3)cc12)C(=O)O (stereo unspecified)	G9a inh 45µM, BAZ2B block inconclusive, JMJD2A Tudor inh inconclusive
NNC(=O)C(=O)NCCCN1CCOCC1	G9a inh 56µM, JMJD2A Tudor inh inconclusive
COc1ccc(-c2csc(NC(=O)CSc3ccc(Br)cc3)n2)c(OC)c1	G9a inh 25µM, BAZ2B block inconclusive
CC1=C(C(N)=O)C(c2ccco2)C(C(N)=O)=C(C)N1	Sfp inh inconclusive, G9a inh 56µM, BAZ2B block inconclusive
O=C(c1cccc([N+](=O)[O-])c1)c1ccc2[nH]c(=O)[nH]c2c1	G9a inh 79µM
